PubChem BioAssay (NCI)
About 79,000 compounds went through this panel and 15% of them were active in at least one assay; those are over-represented in the sample as a whole. Cut-off read from the data, not from the text of the source: active = growth inhibition above about 70%; inactive = the rest.

Legend:
[1] = NCI Yeast Anticancer Drug Screen. Data for the rad50 strain (AID 155);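 note: 0% = growth of vehicle-only cultures of the same strain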; conditions: S. cerevisiae rad50 strain growth inhibition; at 50.0 µM; active compounds read high
Summary of the method: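 Growth of the mutant yeast was measured after compound exposure and referenced to vehicle-treated cultures.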

[2] = NCI Yeast Anticancer Drug Screen. Data for the mec2-1 strain (AID 157); conditions: S. cerevisiae mec2-1 strain, at 50.0 µM, active compounds read high
Summary of the method: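 Vehicle-treated cultures served as reference for growth inhibition of compound-exposed mec2-1 yeast.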

[3] = NCI Yeast Anticancer Drug Screen. Data for the sgs1 mgt1 strain (AID 161);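 note: 0% = growth of cultures given vehicle only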; conditions: S. cerevisiae sgs1 mgt1 strain, at 50.0 µM, active compounds read high
Summary of the method: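 Inhibition of yeast growth, normalised to vehicle-treated controls, is reported for a strain bearing genetic alterations in DNA damage repair.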

[4] = NCI Yeast Anticancer Drug Screen. Data for the cln2 rad14 strain (AID 165);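 note: 0% = growth equal to vehicle treated cultures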; conditions: S. cerevisiae cln2 rad14 strain, at 50.0 µM, active compounds read high
Summary of the method: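 Each compound was tested on cln2 rad14 yeast. Inhibition of growth was calculated against vehicle-exposed controls.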

[5] = NCI Yeast Anticancer Drug Screen. Data for the bub3 strain (AID 167); conditions: S. cerevisiae bub3 mutant strain, at 50.0 µM, active compounds read high
Summary of the method: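 Whole-cell yeast assay. The mutant strain was incubated with compounds, and growth inhibition was determined by comparison with vehicle-treated cells.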

[6] = NCI Yeast Anticancer Drug Screen. Data for the mlh1 rad18 strain (AID 175); conditions: S. cerevisiae mlh1 rad18 strain growth inhibition; at 50.0 µM; active compounds read high
Summary of the method: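 Vehicle-treated cultures served as the reference for growth inhibition in a yeast strain carrying DNA damage repair alterations exposed to each compound.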

Measured: growth inhibition

CCCCCCCCCCCCCCCC(=O)NOCc1cscn1
inactive: [1] -0.8% | [2] -29.1% | [3] -3.25% | [4] -22.1% | [5] -12.8% | [6] 6.1%

O=C(CCCCl)CCCCl
inactive: [1] 12.2% | [2] -10.9% | [3] 21.6% | [4] 12.6% | [5] -3.6% | [6] 19.1%

COC(=O)C(=O)C(C(=O)C(=O)Nc1cccc([N+](=O)[O-])c1)c1nc2ccc(Cl)cc2[nH]c1=O (stereo not given)
inactive: [1] 15% | [2] -22.2% | [3] 14.2% | [4] -19.1% | [5] -1.5% | [6] 0.2%

C[N+](C)(C)C(Cc1ccccc1)Cc1ccccc1
inactive: [1] -27% | [2] 9.95% | [3] -29.9% | [4] -47.1% | [5] -0.7% | [6] 5.65%

CCC(COC(=O)C(c1ccccc1)c1ccccc1)NC1CCCCC1 (stereo not given)
inactive: [1] 27.4% | [2] 14.3% | [3] 44.8% | [4] 14.8% | [5] 6.45% | [6] 27.6%

Cc1ccc(F)cc1S(N)(=O)=O
inactive: [1] -19.4% | [2] -9.65% | [3] -16.6% | [4] -14.4% | [5] 12.3% | [6] -7.8%

CO[C@H]1CC[C@@]2(C)C(=CC[C@H]3[C@@H]4CC[C@H]([C@H](C)CCCC(C)C)[C@@]4(C)CC[C@@H]32)C1
inactive: [1] -4.65% | [2] -20.4% | [3] 18.1% | [4] 24.7% | [5] 17.2% | [6] 9%

O=C(CC[N+](=O)[O-])OCC1OC(OC(=O)CC[N+](=O)[O-])C(O)C(O)C1O (stereo not given)
inactive: [1] 23% | [2] 0.85% | [3] 28.4% | [4] 34.1% | [5] 14.8% | [6] 38.8%

C(=C\c1ncc(-c2ccccc2)cc1-c1ccccc1)/c1ccccc1
inactive: [1] -12.3% | [2] -20.8% | [3] 5.8% | [4] -6.8% | [5] 0.75% | [6] -1.9%

CCCNS(=O)(=O)c1nc2ccccc2s1
inactive: [1] -26% | [2] -15.2% | [3] -5.6% | [4] -22.1% | [5] 2.65% | [6] -20.8%

CCOC(=O)C1C(=S)NC(=O)C1C#N (stereo not given)
inactive: [1] 0.3% | [2] -0.05% | [3] 1.35% | [4] 0.75% | [5] 11.3% | [6] -4.7%

CC(C)CCc1c(N)nc(N)[nH]c1=O
inactive: [1] 6.8% | [2] -13.6% | [3] -8.6% | [4] -42% | [5] 1% | [6] 3.75%

COc1ccc(/C=N/CCl)cc1
inactive: [1] -1.55% | [2] 2% | [3] 7.05% | [4] -49.3% | [5] -22.1% | [6] -1.2%

NC(=O)CCN(CCC(N)=O)c1ccc2c(c1)C(=O)c1ccccc1-2
inactive: [1] -7.3% | [2] -6.05% | [3] -8% | [4] -22.9% | [5] 15.5% | [6] -14.9%

CCc1nc(N)nc(C(=O)NCCNC(=O)c2nc(N)nc(CC)c2C)c1C
inactive: [1] -38.1% | [2] -14.2% | [3] -11.6% | [4] -16.7% | [5] -13.4% | [6] -45.5%

Nc1nc(N)nc(-c2cc(Br)c(N)c(Br)c2)n1
inactive: [1] -2.55% | [2] -7.45% | [3] 0.95% | [4] 34.6% | [5] 3.3% | [6] -8.25%

Cc1cc(O)c(C(C)C)cc1N=Cc1ccccc1O
inactive: [1] -38.4% | [2] -23.6% | [3] -58.2% | [4] -29.7% | [5] -21.6% | [6] -5.8%

CN(CCSCC(N)C(=O)O)CCSCC(N)C(=O)O (stereo not given)
inactive: [1] 5% | [2] 11.2% | [3] 0.7% | [4] 29.4% | [5] -58% | [6] 28.6%

CC(C)C(NC(=O)c1cnc2ccccc2n1)C(=O)O (stereo not given)
inactive: [1] -8.15% | [2] -5.5% | [3] 0.4% | [4] -51.7% | [5] 6.35% | [6] 7.75%

CC(=O)NC1CC(C)(C)NC(C)(C)C1
inactive: [1] -18.6% | [2] -30.2% | [3] 3.45% | [4] 10.5% | [5] 0.5% | [6] -9.25%
